# PubChem BioAssay AID1159580 (chemical genetic matrix, 2015)
# The campaign covered roughly 5,500 compounds. About 2,000 (36%) were called active. About 18% were inconclusive and are not listed. Some of the results follow. Unmarked numbers belong to inactive results. Rule as the data show it: active = normalized growth mostly below about 0.91 (no sharp cut-off); inconclusive = no clear call, values can overlap the other calls; inactive = mostly above about 0.92.
# Assay: chemical genetic growth profiling, strain panel (AID 1159580);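 also: tested at 20 µM; growth read once vehicle control cultures reached saturation at 30 °C; 1 = growth at the plate median or of vehicle wells; lower values mean less growth of the strain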
# Conditions: S. cerevisiae deletion strains, growth OD
# [1] = locus YAR019C, strain CDC15, active compounds read low
# [2] = locus YBL105C, strain PKC1, active compounds read low
# [3] = locus YBR135W, strain CKS1, active compounds read low
# [4] = locus YBR136W, strain MEC1, active compounds read low
# [5] = locus YBR160W, strain CDC28, active compounds read low
# [6] = locus YDL017W, strain CDC7, active compounds read low
# [7] = locus YDL028C, strain MPS1, active compounds read low
# [8] = locus YDL101C, strain DUN1, active compounds read low
# [9] = locus YDL108W, strain KIN28, active compounds read low
# [10] = locus YDL132W, strain cdc53, active compounds read low
# [11] = locus YDL214C, strain PRR2, active compounds read low
# [12] = locus YDR052C, strain DBF4, active compounds read low
# [13] = locus YDR054C, strain cdc34, active compounds read low
# [14] = locus YDR226W, strain ADK1, active compounds read low
# [15] = locus YDR477W, strain SNF1, active compounds read low
# [16] = locus YER123W, strain YCK3, active compounds read low
# [17] = locus YER133W, strain GLC7, active compounds read low
# [18] = locus YFL009W, strain cdc4, active compounds read low
# [19] = locus YFL029C, strain CAK1, active compounds read low
# [20] = locus YFR003C, strain YPI1, active compounds read low
# [21] = locus YFR019W, strain FAB1, active compounds read low
# [22] = locus YFR028C, strain CDC14, active compounds read low
# [23] = locus YGR040W, strain KSS1, active compounds read low
# [24] = locus YGR052W, strain FMP48, active compounds read low
# [25] = locus YGR092W, strain DBF2, active compounds read low
# [26] = locus YHR079C, strain IRE1, active compounds read low
# [27] = locus YHR082C, strain KSP1, active compounds read low
# [28] = locus YHR205W, strain SCH9, active compounds read low
# [29] = locus YIL147C, strain SLN1, active compounds read low
# [30] = locus YJL095W, strain BCK1, active compounds read low
# [31] = locus YJL128C, strain PBS2, active compounds read low
# [32] = locus YJL157C, strain FAR1, active compounds read low
# [33] = locus YJR016C, strain ILV3, active compounds read low
# [34] = locus YJR066W, strain TOR1 (second series), active compounds read low
# [35] = locus YJR066W, strain TOR1, active compounds read low
# [36] = locus YKL048C, strain ELM1, active compounds read low
# [37] = locus YKL067W, strain YNK1, active compounds read low
# [38] = locus YKL101W, strain HSL1, active compounds read low
# [39] = locus YKL193C, strain SDS22, active compounds read low
# [40] = locus YKL203C, strain TOR2, active compounds read low
# [41] = locus YLR113W, strain HOG1, active compounds read low
# [42] = locus YLR133W, strain CKI1, active compounds read low
# [43] = locus YLR403W, strain SFP1, active compounds read low
# [44] = locus YML070W, strain DAK1, active compounds read low
# [45] = locus YMR001C, strain CDC5, active compounds read low
# [46] = locus YMR205C, strain PFK2 (second series), active compounds read low
# [47] = locus YMR277W, strain FCP1, active compounds read low
# [48] = locus YNL006W, strain LST8, active compounds read low
# [49] = locus YNL020C, strain ARK1, active compounds read low
# [50] = locus YNL161W, strain CBK1, active compounds read low
# [51] = locus YNL183C, strain NPR1, active compounds read low
# [52] = locus YNL207W, strain RIO2, active compounds read low
# [53] = locus YNL222W, strain SSU72, active compounds read low
# [54] = locus YNL307C, strain MCK1 (second series), active compounds read low
# [55] = locus YOL078W, strain AVO1, active compounds read low
# [56] = locus YOL136C, strain PFK27, active compounds read low
# [57] = locus YOR061W, strain CKA2, active compounds read low
# [58] = locus YOR119C, strain RIO1, active compounds read low
# [59] = locus YOR231W, strain MKK1, active compounds read low
# [60] = locus YOR329C, strain SCD5, active compounds read low
# [61] = locus YPL031C, strain PHO85, active compounds read low
# [62] = locus YPL153C, strain RAD53, active compounds read low
# [63] = locus YPL204W, strain HRR25, active compounds read low
# [64] = locus YPL209C, strain IPL1, active compounds read low
# [65] = locus YPL256C, strain CLN2, active compounds read low
# [66] = locus YPR025C, strain CCL1, active compounds read low
# [67] = locus YPR106W, strain ISR1, active compounds read low
# [68] = locus YPR111W, strain DBF20, active compounds read low
# [69] = strain NNK1, active compounds read low
# [70] = strain TSCII, active compounds read low
# [71] = locus YHR030C, strain SLT2, active compounds read low
structure (smiles),measurement,setting,value
CC(C)(C)c1csc(NNC(=O)c2ccc(Cl)cc2)n1,normalized growth,[1],0.978
same,normalized growth,[2],0.979
same,normalized growth,[3],0.954
same,normalized growth,[4],0.981
same,normalized growth,[5],0.966
same,normalized growth,[6],0.978
same,normalized growth,[7],0.98
same,normalized growth,[8],0.968
same,normalized growth,[9],0.974
same,normalized growth,[10],0.968
same,normalized growth,[11],0.884
same,normalized growth,[12],0.984
same,normalized growth,[13],0.958
same,normalized growth,[14],0.975
same,normalized growth,[15],0.925
same,normalized growth,[16],0.795
same,normalized growth,[17],0.913
same,normalized growth,[18],0.966
same,normalized growth,[19],0.963
same,normalized growth,[20],0.982
same,normalized growth,[21],0.92
same,normalized growth,[22],0.96
same,normalized growth,[23],0.883
same,normalized growth,[24],0.923
same,normalized growth,[25],0.871
same,normalized growth,[26],0.891
same,normalized growth,[27],0.911
same,normalized growth,[28],0.882
same,normalized growth,[29],0.984
same,normalized growth,[30],0.863
same,normalized growth,[31],0.921
same,normalized growth,[32],0.885
same,normalized growth,[33],0.964
same,normalized growth,[34],0.946
same,normalized growth,[35],0.904
same,normalized growth,[36],0.892
same,normalized growth,[37],0.885
same,normalized growth,[38],0.829
same,normalized growth,[39],0.967
same,normalized growth,[40],0.958
same,normalized growth,[41],0.756 (active)
same,normalized growth,[42],0.872
same,normalized growth,[43],0.861
same,normalized growth,[44],0.814
same,normalized growth,[45],0.974
same,normalized growth,[46],0.872
same,normalized growth,[47],0.975
same,normalized growth,[48],0.982
same,normalized growth,[49],0.884
same,normalized growth,[50],0.969
same,normalized growth,[51],0.837
same,normalized growth,[52],0.96
same,normalized growth,[53],0.963
same,normalized growth,[54],0.899
same,normalized growth,[55],0.962
same,normalized growth,[56],0.868
same,normalized growth,[57],0.899
same,normalized growth,[58],0.967
same,normalized growth,[59],0.812
same,normalized growth,[60],0.97
same,normalized growth,[61],0.912
same,normalized growth,[62],0.895
same,normalized growth,[63],0.914
same,normalized growth,[64],0.966
same,normalized growth,[65],0.769 (active)
same,normalized growth,[66],0.964
same,normalized growth,[67],0.954
same,normalized growth,[68],0.949
same,normalized growth,[69],0.957
same,normalized growth,[70],0.969
CC(C)(C)OC(=O)NC1CCN(C(=O)c2ccc(Cl)cc2Cl)CC1,normalized growth,"locus YAL013W, strain DEP1, active compounds read low",1
same,normalized growth,"locus YBR229C, strain ROT2, active compounds read low",0.993
same,normalized growth,"locus YCL061C, strain MRC1, active compounds read low",1.01
same,normalized growth,[8],0.995
same,normalized growth,"locus YDL134C, strain PPH21, active compounds read low",0.999
same,normalized growth,"locus YDR150W, strain NUM1, active compounds read low",0.95
same,normalized growth,"locus YEL061C, strain CIN8, active compounds read low",1
same,normalized growth,"locus YGR078C, strain PAC10, active compounds read low",1
same,normalized growth,"locus YGR229C, strain SMI1, active compounds read low",1.01
same,normalized growth,[71],1.11
same,normalized growth,"locus YHR087W, strain rtc3, active compounds read low",0.996
same,normalized growth,"locus YJL187C, strain SWE1, active compounds read low",1.01
same,normalized growth,"locus YJR043C, strain POL32, active compounds read low",0.997
same,normalized growth,"locus YJR075W, strain HOC1, active compounds read low",0.999
same,normalized growth,"locus YKL190W, strain CNB1, active compounds read low",1.01
same,normalized growth,"locus YLR039C, strain RIC1, active compounds read low",1.02
same,normalized growth,"locus YLR058C, strain SHM2 (second series), active compounds read low",1
same,normalized growth,"locus YLR085C, strain ARP6, active compounds read low",1.03
same,normalized growth,"locus YLR262C, strain YPT6, active compounds read low",1.09
same,normalized growth,"locus YML094W, strain GIM5, active compounds read low",1.04
same,normalized growth,"locus YMR219W, strain ESC1, active compounds read low",0.996
same,normalized growth,"locus YMR263W, strain SAP30, active compounds read low",0.989
same,normalized growth,"locus YMR307W, strain GAS1, active compounds read low",0.824
same,normalized growth,"locus YNL128W, strain TEP1, active compounds read low",1.01
same,normalized growth,"locus YNL153C, strain GIM3, active compounds read low",1
same,normalized growth,"locus YNL298W, strain CLA4 (second series), active compounds read low",1.01
same,normalized growth,"locus YNL322C, strain KRE1, active compounds read low",0.995
same,normalized growth,"locus YNR030W, strain Alg12, active compounds read low",1.02
same,normalized growth,"locus YPL055C, strain LGE1, active compounds read low",1.08
same,normalized growth,"locus YPL241C, strain CIN2, active compounds read low",1.01
same,normalized growth,"locus YPR135W, strain CTF4, active compounds read low",1
CC(C)(C)c1cc2nc(C(F)(F)F)cc(NNC(=O)c3ccc(Cl)cc3)n2n1,normalized growth,[1],0.978
same,normalized growth,[2],0.994
same,normalized growth,[3],0.977
same,normalized growth,[4],0.989
same,normalized growth,[5],0.978
same,normalized growth,[6],0.996
same,normalized growth,[7],0.984
same,normalized growth,[8],0.991
same,normalized growth,[9],0.981
same,normalized growth,[10],0.974
same,normalized growth,[11],1.01
same,normalized growth,[12],0.989
same,normalized growth,[13],0.978
same,normalized growth,[14],0.982
same,normalized growth,[15],1.03
same,normalized growth,[16],0.999
same,normalized growth,[17],1.03
same,normalized growth,[18],0.981
same,normalized growth,[19],0.981
same,normalized growth,[20],0.992
same,normalized growth,[21],0.966
same,normalized growth,[22],0.979
same,normalized growth,[23],1.01
same,normalized growth,[24],1.12
same,normalized growth,[25],0.952
same,normalized growth,[71],1.04
same,normalized growth,[26],0.989
same,normalized growth,[27],1.06
same,normalized growth,[28],0.99
same,normalized growth,[29],0.983
same,normalized growth,[30],0.991
same,normalized growth,[31],0.961
same,normalized growth,[32],1.02
same,normalized growth,[33],0.977
same,normalized growth,[34],0.991
same,normalized growth,[35],1.05
same,normalized growth,[36],0.986
same,normalized growth,[37],1
same,normalized growth,[38],1.01
same,normalized growth,[39],0.977
same,normalized growth,[40],1.07
same,normalized growth,[41],0.983
same,normalized growth,[42],0.995
same,normalized growth,[43],0.991
same,normalized growth,[44],1
same,normalized growth,[45],0.994
same,normalized growth,[46],1
same,normalized growth,[47],0.973
same,normalized growth,[48],0.988
same,normalized growth,[49],1.01
same,normalized growth,[50],0.991
same,normalized growth,[51],0.988
same,normalized growth,[52],0.981
same,normalized growth,[53],0.975
same,normalized growth,[54],1
same,normalized growth,[55],0.98
same,normalized growth,[56],1.01
same,normalized growth,[57],0.995
same,normalized growth,[58],1.11
same,normalized growth,[59],0.988
same,normalized growth,[60],0.997
same,normalized growth,[61],1.03
same,normalized growth,[62],1.03
same,normalized growth,[63],1.05
same,normalized growth,[64],0.988
same,normalized growth,[65],0.994
same,normalized growth,[66],0.988
same,normalized growth,[67],0.988
same,normalized growth,[68],0.976
same,normalized growth,[69],0.983
same,normalized growth,[70],0.984
